Residue numbers refer to the chain shown, from its start.
What follows are sequences tested against T1, GST-Nv-NF-kB (Cys allele) (Nematostella vectensis, UniProt E5G601 2-411) (assay: protein-binding microarray (PBM); PBM: ~300 nM protein, 6 mM HEPES pH 7.8, 80 mM KCl, 0.5 mM EDTA, 0.5 mM EGTA, 6% glycerol, 35 ng/ul poly-dIdC, 1% milk, 1 h, room temperature; Ap Aiptasia and Nv Nematostella (sea anemones) / Co Capsaspora / Aq Amphimedon (sponge) / Dm Drosophila / Hu human; RHD is the Rel homology domain; high values mean tight binding). Conditions: dsDNA, one strand shown.
T1 sequence: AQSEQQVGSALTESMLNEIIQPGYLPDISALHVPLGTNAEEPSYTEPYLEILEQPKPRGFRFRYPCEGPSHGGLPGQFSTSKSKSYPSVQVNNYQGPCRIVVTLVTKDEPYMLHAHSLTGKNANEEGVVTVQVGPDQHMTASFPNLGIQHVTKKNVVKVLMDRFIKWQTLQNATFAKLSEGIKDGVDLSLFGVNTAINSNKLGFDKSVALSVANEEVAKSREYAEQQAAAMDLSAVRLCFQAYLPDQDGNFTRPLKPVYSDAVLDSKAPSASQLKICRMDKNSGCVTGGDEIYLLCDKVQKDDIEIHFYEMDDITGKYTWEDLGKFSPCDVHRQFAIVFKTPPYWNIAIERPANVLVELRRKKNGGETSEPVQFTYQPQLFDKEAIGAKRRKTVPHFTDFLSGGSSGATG

With “CCGATTAACATCATTTCCCAAAATGATGTTAATCGGGTCTTGATTCGCTTGACGCTGCTG” as the sequence, how does the binding signal read?
Its binding signal is 2.55 z-score.

With “CCGATTAACATCAGGAATATTCCTGATGTTAATCGGGTCTTGATTCGCTTGACGCTGCTG” as the sequence, how does the binding signal read?
The binding signal was 1.22 z-score.

Which binding signal does the source give for “CCGATTAACATCACCCATGGGAATGATGTTAATCGGGTCTTGATTCGCTTGACGCTGCTG” here?
The binding signal was 1.13 z-score.

How did the binding signal turn out when “CCGATTAACATCAAGGACTTTCCTGATGTTAATCGGGTCTTGATTCGCTTGACGCTGCTG” was run?
Its binding signal is 1.03 z-score.

With “CCGATTAACATCAGGAAAAAACCTGATGTTAATCGGGTCTTGATTCGCTTGACGCTGCTG” as the sequence, how does the binding signal read?
The binding signal was 1.77 z-score.

How did the binding signal turn out when “CCGATTAACATCAGGAATTTACCTGATGTTAATCGGGTCTTGATTCGCTTGACGCTGCTG” was run?
Its binding signal is 3.18 z-score.

How did the binding signal turn out when “CCGATTAACATCATTGGGAAAAATGATGTTAATCGGGTCTTGATTCGCTTGACGCTGCTG” was run?
Its binding signal is 2.44 z-score.

With “CCGATTAACATCAATTCCCATGATGATGTTAATCGGGTCTTGATTCGCTTGACGCTGCTG” as the sequence, how does the binding signal read?
Its binding signal is 2.46 z-score.

“CCGATTAACATCAGGGATCGCCCTGATGTTAATCGGGTCTTGATTCGCTTGACGCTGCTG” was tested. Which binding signal did it give?
Its binding signal is 1.19 z-score.

For “CCGATTAACATCAGAAATTACCATGATGTTAATCGGGTCTTGATTCGCTTGACGCTGCTG”, which binding signal is on record?
Its binding signal is 1.45 z-score.

Which binding signal does the source give for “CCGATTAACATCAGGAATCTACCTGATGTTAATCGGGTCTTGATTCGCTTGACGCTGCTG” here?
Its binding signal is 1.61 z-score.

Which binding signal does the source give for “CCGATTAACATCAATTGGGAAATTGATGTTAATCGGGTCTTGATTCGCTTGACGCTGCTG” here?
Its binding signal is 3.36 z-score.

Which binding signal does the source give for “CCGATTAACATCACATGTGGGAATGATGTTAATCGGGTCTTGATTCGCTTGACGCTGCTG” here?
Its binding signal is 1.34 z-score.

With “CCGATTAACATCAGGAATATACCTGATGTTAATCGGGTCTTGATTCGCTTGACGCTGCTG” as the sequence, how does the binding signal read?
Its binding signal is 1.47 z-score.

“CCGATTAACATCAGGTAATTTACTGATGTTAATCGGGTCTTGATTCGCTTGACGCTGCTG” was tested. Which binding signal did it give?
The binding signal was 1.68 z-score.

How did the binding signal turn out when “CCGATTAACATCAGGAAAAGTCCTGATGTTAATCGGGTCTTGATTCGCTTGACGCTGCTG” was run?
The binding signal was 1.25 z-score.

How did the binding signal turn out when “CCGATTAACATCAACCATGGGAATGATGTTAATCGGGTCTTGATTCGCTTGACGCTGCTG” was run?
Its binding signal is 1.18 z-score.

With “CCGATTAACATCAGGATTTTACCTGATGTTAATCGGGTCTTGATTCGCTTGACGCTGCTG” as the sequence, how does the binding signal read?
Its binding signal is 2.01 z-score.

Which binding signal does the source give for “CCGATTAACATCAGGAATGTACCTGATGTTAATCGGGTCTTGATTCGCTTGACGCTGCTG” here?
The binding signal was 1.98 z-score.

With “CCGATTAACATCAAGGTATTTCCTGATGTTAATCGGGTCTTGATTCGCTTGACGCTGCTG” as the sequence, how does the binding signal read?
The binding signal was 1.66 z-score.

“CCGATTAACATCATTATGGGAAATGATGTTAATCGGGTCTTGATTCGCTTGACGCTGCTG” was tested. Which binding signal did it give?
The binding signal was 2.63 z-score.

Which binding signal does the source give for “CCGATTAACATCAGGAAGTTACCTGATGTTAATCGGGTCTTGATTCGCTTGACGCTGCTG” here?
Its binding signal is 1.29 z-score.

For “CCGATTAACATCAAGGAATTTCCTGATGTTAATCGGGTCTTGATTCGCTTGACGCTGCTG”, which binding signal is on record?
The binding signal was 1.75 z-score.

Which binding signal does the source give for “CCGATTAACATCACAAATGGGAATGATGTTAATCGGGTCTTGATTCGCTTGACGCTGCTG” here?
The binding signal was 1.95 z-score.

With “CCGATTAACATCAATTCCCAACATGATGTTAATCGGGTCTTGATTCGCTTGACGCTGCTG” as the sequence, how does the binding signal read?
The binding signal was 2.32 z-score.

“CCGATTAACATCAAGGAAAAACCTGATGTTAATCGGGTCTTGATTCGCTTGACGCTGCTG” was tested. Which binding signal did it give?
Its binding signal is 1.07 z-score.

With “CCGATTAACATCACATTGGGAAATGATGTTAATCGGGTCTTGATTCGCTTGACGCTGCTG” as the sequence, how does the binding signal read?
The binding signal was 2.26 z-score.

With “CCGATTAACATCAACTTTGGGAATGATGTTAATCGGGTCTTGATTCGCTTGACGCTGCTG” as the sequence, how does the binding signal read?
The binding signal was 1.04 z-score.

With “CCGATTAACATCAGACATGGGAATGATGTTAATCGGGTCTTGATTCGCTTGACGCTGCTG” as the sequence, how does the binding signal read?
Its binding signal is 1.46 z-score.

With “CCGATTAACATCAGGAAATTTCCTGATGTTAATCGGGTCTTGATTCGCTTGACGCTGCTG” as the sequence, how does the binding signal read?
The binding signal was 1.72 z-score.

“CCGATTAACATCAAATTGGGAAATGATGTTAATCGGGTCTTGATTCGCTTGACGCTGCTG” was tested. Which binding signal did it give?
Its binding signal is 2.55 z-score.

How did the binding signal turn out when “CCGATTAACATCACTTTGGGAAATGATGTTAATCGGGTCTTGATTCGCTTGACGCTGCTG” was run?
The binding signal was 1.89 z-score.

“CCGATTAACATCAGGGCAGTACCTGATGTTAATCGGGTCTTGATTCGCTTGACGCTGCTG” was tested. Which binding signal did it give?
Its binding signal is 1.21 z-score.

For “CCGATTAACATCAGAAATGGGAATGATGTTAATCGGGTCTTGATTCGCTTGACGCTGCTG”, which binding signal is on record?
The binding signal was 2.45 z-score.

These sequences were tested against T2, GST-Nv-NF-kB (Ser allele) (Nematostella vectensis, UniProt A7UNT2 2-411) in the same assay as above. Conditions: dsDNA, one strand shown.
T2 sequence: T1 sequence with Q21R, C66S, S207N, E215Q, V217A, E225K, A268E, D399E

“CCGATTAACATCAGGAAAAAACCTGATGTTAATCGGGTCTTGATTCGCTTGACGCTGCTG” was tested. Which binding signal did it give?
Its binding signal is 2.77 z-score.

With “CCGATTAACATCAATTGGGAAATTGATGTTAATCGGGTCTTGATTCGCTTGACGCTGCTG” as the sequence, how does the binding signal read?
The binding signal was 3.48 z-score.

How did the binding signal turn out when “CCGATTAACATCAAGGTATTTCCTGATGTTAATCGGGTCTTGATTCGCTTGACGCTGCTG” was run?
The binding signal was 1.29 z-score.

With “CCGATTAACATCAGGAAGTTACCTGATGTTAATCGGGTCTTGATTCGCTTGACGCTGCTG” as the sequence, how does the binding signal read?
Its binding signal is 1.31 z-score.

Each sequence was assayed against T3, GST-Co-NF-kB (Capsaspora owczarzaki, UniProt F1ARL5 200-546) in the same assay as above. Conditions: dsDNA, one strand shown.
T3 sequence: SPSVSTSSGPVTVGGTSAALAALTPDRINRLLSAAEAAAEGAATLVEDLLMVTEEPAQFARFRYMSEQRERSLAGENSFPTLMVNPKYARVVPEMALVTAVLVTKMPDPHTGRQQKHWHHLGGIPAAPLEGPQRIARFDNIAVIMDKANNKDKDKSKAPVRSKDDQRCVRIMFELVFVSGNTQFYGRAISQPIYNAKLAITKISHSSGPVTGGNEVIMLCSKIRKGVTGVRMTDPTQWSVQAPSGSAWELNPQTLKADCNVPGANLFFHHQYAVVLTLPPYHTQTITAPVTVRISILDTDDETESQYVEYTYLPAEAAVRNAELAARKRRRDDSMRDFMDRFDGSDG

With “CCGATTAACATCATTTCCCAAAATGATGTTAATCGGGTCTTGATTCGCTTGACGCTGCTG” as the sequence, how does the binding signal read?
Its binding signal is 1.54 z-score.

How did the binding signal turn out when “CCGATTAACATCACCCATGGGAATGATGTTAATCGGGTCTTGATTCGCTTGACGCTGCTG” was run?
The binding signal was 2.05 z-score.

With “CCGATTAACATCAAAATATTCCGTGATGTTAATCGGGTCTTGATTCGCTTGACGCTGCTG” as the sequence, how does the binding signal read?
Its binding signal is 1.07 z-score.

Which binding signal does the source give for “CCGATTAACATCAGGAGTATCCCTGATGTTAATCGGGTCTTGATTCGCTTGACGCTGCTG” here?
The binding signal was 1.01 z-score.

For “CCGATTAACATCAGGGTTAGTTGTGATGTTAATCGGGTCTTGATTCGCTTGACGCTGCTG”, which binding signal is on record?
The binding signal was 1.11 z-score.

How did the binding signal turn out when “CCGATTAACATCATTGGGAAAAATGATGTTAATCGGGTCTTGATTCGCTTGACGCTGCTG” was run?
The binding signal was 3.75 z-score.

“CCGATTAACATCAATTCCCATGATGATGTTAATCGGGTCTTGATTCGCTTGACGCTGCTG” was tested. Which binding signal did it give?
The binding signal was 1.75 z-score.

How did the binding signal turn out when “CCGATTAACATCAATTGGGAAATTGATGTTAATCGGGTCTTGATTCGCTTGACGCTGCTG” was run?
Its binding signal is 1.8 z-score.

How did the binding signal turn out when “CCGATTAACATCACATGTGGGAATGATGTTAATCGGGTCTTGATTCGCTTGACGCTGCTG” was run?
The binding signal was 2.62 z-score.

For “CCGATTAACATCAGGTAATTTACTGATGTTAATCGGGTCTTGATTCGCTTGACGCTGCTG”, which binding signal is on record?
The binding signal was 1.89 z-score.

“CCGATTAACATCAACCATGGGAATGATGTTAATCGGGTCTTGATTCGCTTGACGCTGCTG” was tested. Which binding signal did it give?
The binding signal was 1.67 z-score.

With “CCGATTAACATCATTATGGGAAATGATGTTAATCGGGTCTTGATTCGCTTGACGCTGCTG” as the sequence, how does the binding signal read?
Its binding signal is 2.21 z-score.

Which binding signal does the source give for “CCGATTAACATCACAAATGGGAATGATGTTAATCGGGTCTTGATTCGCTTGACGCTGCTG” here?
The binding signal was 1.92 z-score.

With “CCGATTAACATCAATTCCCAACATGATGTTAATCGGGTCTTGATTCGCTTGACGCTGCTG” as the sequence, how does the binding signal read?
Its binding signal is 1.84 z-score.

With “CCGATTAACATCAACGGAAATTCTGATGTTAATCGGGTCTTGATTCGCTTGACGCTGCTG” as the sequence, how does the binding signal read?
The binding signal was 1.34 z-score.

How did the binding signal turn out when “CCGATTAACATCACATTGGGAAATGATGTTAATCGGGTCTTGATTCGCTTGACGCTGCTG” was run?
Its binding signal is 2.31 z-score.

With “CCGATTAACATCAACTTTGGGAATGATGTTAATCGGGTCTTGATTCGCTTGACGCTGCTG” as the sequence, how does the binding signal read?
Its binding signal is 1.7 z-score.

“CCGATTAACATCACGGAAATTTATGATGTTAATCGGGTCTTGATTCGCTTGACGCTGCTG” was tested. Which binding signal did it give?
The binding signal was 1.07 z-score.

How did the binding signal turn out when “CCGATTAACATCAGACATGGGAATGATGTTAATCGGGTCTTGATTCGCTTGACGCTGCTG” was run?
The binding signal was 2.4 z-score.

For “CCGATTAACATCAAATTGGGAAATGATGTTAATCGGGTCTTGATTCGCTTGACGCTGCTG”, which binding signal is on record?
Its binding signal is 1.89 z-score.

How did the binding signal turn out when “CCGATTAACATCACTTTGGGAAATGATGTTAATCGGGTCTTGATTCGCTTGACGCTGCTG” was run?
Its binding signal is 2.05 z-score.

With “CCGATTAACATCAACTATCCCGCTGATGTTAATCGGGTCTTGATTCGCTTGACGCTGCTG” as the sequence, how does the binding signal read?
Its binding signal is 1.37 z-score.

Which binding signal does the source give for “CCGATTAACATCAGAAATGGGAATGATGTTAATCGGGTCTTGATTCGCTTGACGCTGCTG” here?
The binding signal was 1.87 z-score.
